PubChem BioAssay (Tox21)
Results filed as inconclusive are left out. The source made the active and inactive calls. Unless noted, calls come from the whole dose curve; as a rule, active = well fitted curve in the direction sought with a large enough effect in the repeat runs; inconclusive = weak or mixed curves; inactive = no such curve, though single readings can be large; an effect the other way counts as inactive or inconclusive.

Columns and labels:
[1] = qHTS assay to identify small molecule antagonists of the vitamin D receptor (VDR) signaling pathway - cell viability counter screen (AID 743225); note: nearly all actives have a fitted effect of over 50% in size; note: potency is the fitted concentration of half-maximal effect
Procedure, shortened: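 Parallel cytotoxicity test: VDR-UAS-bla HEK 293T, 3 nM (final) 1-alpha,25-dihydroxyvitamin D3 with test compound, 16 h, 37C. Endpoint is CellTiter-Glo luminescence in the same wells.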

[2] = qHTS assay to identify small molecule agonists of the NFkB signaling pathway - cell viability counter screen (AID 1159515; calls by dose curve; note: nearly all actives have a fitted effect of over 55% in size; note: potency is the fitted concentration of half-maximal effect)
Procedure, shortened: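 Plate 2,000 NFkB-bla ME-180 cells/well; incubate overnight. Add compounds, 5 hr at 37 C. Add FRET substrate, 1.5 hr RT. Add CellTiter-Glo, 30 min RT; read luminescence.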

[3] = qHTS assay to identify small molecule agonists of the endoplasmic reticulum stress response signaling pathway - cell viability counter screen (AID 1159517; calls by dose curve; note: nearly all actives have a fitted effect of over 50% in size; note: potency is the fitted concentration of half-maximal effect)
Procedure, shortened: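 Cpd-treated ESRE-bla HeLa (5 hr, 37 C) → LiveBLAzer 2 hr RT → CellTiter-Glo 30 min RT → luminescence.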

[4] = qHTS assay to identify small molecule antagonists of the retinoid-related orphan receptor gamma (ROR-gamma) signaling pathway - cell viability counter screen (AID 1159520); note: nearly all actives have a fitted effect of over 50% in size; note: potency is the fitted concentration of half-maximal effect
Procedure, shortened: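 Tet-on ROR gamma CHO cells (1,000/well) were plated 4 hr, given compounds in DMSO for 2 hr at 37 C, then induced with 1 uM final doxycycline for 16 hr. Viability was read as ATP by CellTiter-Glo luminescence after 30 min.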

[5] = biological target: Nuclear receptor ROR-gamma (Homo sapiens) (UniProt P51449); assay: qHTS assay to identify small molecule antagonists of the retinoid-related orphan receptor gamma (ROR-gamma) signaling pathway (AID 1159521; note: nearly all actives have a fitted effect of over 50% in size; note: potency is the fitted concentration of half-maximal effect)
Procedure, shortened: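 Decreased RORE-driven luciferase luminescence indicates antagonism. Tet-on RORγ CHO cells received compound, then 1 uM final doxycycline 2 h later; signal read after 16 h incubation.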

[6] = qHTS assay to identify small molecule agonists of the AP-1 signaling pathway (AID 1159526; calls by dose curve)
[7] = biological target: Retinoic acid receptor RXR-alpha (Homo sapiens) (UniProt P19793); assay: qHTS assay to identify small molecule agonists of the RXR signaling pathway (AID 1159527; calls by dose curve; note: nearly all actives have a fitted effect of over 35% in size)
Sequence of Retinoic acid receptor RXR-alpha (Homo sapiens) (P19793 whole entry, looked up): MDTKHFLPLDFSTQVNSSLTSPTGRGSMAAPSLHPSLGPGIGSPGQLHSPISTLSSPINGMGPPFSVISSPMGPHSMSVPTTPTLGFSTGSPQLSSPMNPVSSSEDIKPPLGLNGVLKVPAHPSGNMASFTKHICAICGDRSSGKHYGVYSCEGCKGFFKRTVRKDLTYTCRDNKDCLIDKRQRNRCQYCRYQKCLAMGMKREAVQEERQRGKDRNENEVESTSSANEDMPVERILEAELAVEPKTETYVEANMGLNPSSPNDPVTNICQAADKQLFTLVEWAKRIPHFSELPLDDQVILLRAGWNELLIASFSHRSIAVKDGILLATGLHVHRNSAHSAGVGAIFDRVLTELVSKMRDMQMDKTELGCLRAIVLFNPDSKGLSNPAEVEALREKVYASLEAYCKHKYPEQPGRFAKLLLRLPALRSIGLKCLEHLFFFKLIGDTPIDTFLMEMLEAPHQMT
Procedure, shortened: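 16 hr incubation of compound-treated RXR-alpha-UAS-bla HEK 293T cells (2% charcoal-stripped FBS, 37 C) preceded a 2 hr room-temperature LiveBLAzer FRET substrate step and blue/green fluorescence measurement.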

[8] = qHTS assay to identify small molecule agonists of the RXR signaling pathway - cell viability counter screen (AID 1159529); note: nearly all actives have a fitted effect of over 50% in size; note: potency is the fitted concentration of half-maximal effect
Procedure, shortened: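 In this parallel viability measure, GeneBLAzer RXR-alpha HEK 293T cells (2% charcoal-stripped FBS) were given a 5 hr preincubation, treated with compounds 16 hr at 37 C, and read by CellTiter-Glo luminescence.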

[9] = qHTS assay to identify small molecule antagonists of the retinoid acid receptor (RAR) signaling pathway - cell viability counter screen (AID 1159551); note: nearly all actives have a fitted effect of over 35% in size; note: potency is the fitted concentration of half-maximal effect
Procedure, shortened: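 Viability of C3RL4 cells is quantified from ATP by luminescence after 6 h treatment at 37 C with compounds and 1 uM retinol.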

[10] = qHTS assay to identify small molecule agonists of the vitamin D receptor (VDR) signaling pathway - cell viability counter screen (AID 743224); note: nearly all actives have a fitted effect of over 50% in size; note: potency is the fitted concentration of half-maximal effect
Procedure, shortened: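 In parallel with the bla FRET readout, cytotoxicity toward VDR-bla cells after 16 h compound exposure was assessed by CellTiter-Glo, with luminescence recorded after a 30 min room-temperature incubation.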

[11] = qHTS assay to identify small molecule agonists of the AP-1 signaling pathway - cell viability counter screen (AID 1159525; calls by dose curve; note: nearly all actives have a fitted effect of over 55% in size; note: potency is the fitted concentration of half-maximal effect)
Procedure, shortened: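 Each titration point was normalised to DMSO and tetra n-octyl ammonium bromide controls. The read was Cell Titer Glo luminescence after 30 min at RT, following 5 h compound exposure of ME-180 AP-1-bla cells at 37 °C.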

[12] = qHTS assay to identify small molecule antagonists of the retinoic acid receptor (RAR) signaling pathway (AID 1159552; note: nearly all actives have a fitted effect of over 50% in size; note: potency is the fitted concentration of half-maximal effect)
Procedure, shortened: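 C3RL4 RARE-luc cells, overnight plating; retinol 1 uM final added right after compound; 6 hr 37 C; luciferase read at 30 min RT.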

[13] = qHTS assay to identify small molecule agonists of the retinoic acid receptor (RAR) signaling pathway (AID 1159553)
Procedure, shortened: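 Compounds dissolved in DMSO were pinned onto C3RL4 cells seeded the previous day, and plates were held 6 hr at 37 C. RARE-driven luciferase output was then read by luminescence.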

[14] = qHTS assay to identify small molecule agonists of the estrogen related receptor (ERR) signaling pathway (AID 1224820)
Procedure, shortened: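 An ERR cell line provided by NTP was seeded at 2,000 cells per well and allowed to settle for 6 h before compounds in DMSO were added. After 18 h at 37 C, luciferase activity was measured by One-Glo luminescence.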

[15] = system: estrogen-related receptor alpha (ERRalpha) with PGC-1alpha coactivator, human; assay: qHTS assay to identify small molecule antagonists of the estrogen related receptor signaling pathway with the pleiotropic PPARgamma coactivator (PGC) (AID 1224821; calls by dose curve)
Procedure, shortened: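 A PGC/ERR cell line supplied by NTP is seeded, allowed 6 h at 37 C, and treated with test compounds in DMSO for 18 h. Signal is then measured as luciferase luminescence using One-Glo.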

[16] = qHTS assay to identify small molecule antagonists of the estrogen related receptor signaling pathway with the pleiotropic PPARgamma coactivator (PGC) cell viability counter screen (AID 1224822; note: potency is the fitted concentration of half-maximal effect;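 note: viability read after 17.5 h compound exposure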)
Procedure, shortened: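 Viable cell signal (CellTiter-Fluor, 30 min, 37 C/5% CO2) was measured in PGC/ERR cells after a 17.5 h compound incubation.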

[17] = qHTS assay to identify small molecule agonists of the estrogen related receptor signaling pathway with the pleiotropic PPARgamma coactivator (PGC) (AID 1224823)
Procedure, shortened: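 Compounds dissolved in DMSO are added by pin tool to PGC/ERR cells that have settled for 6 h, and incubation continues 18 h at 37 C. Reporter output is measured as One-Glo luminescence.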

[18] = qHTS assay to identify small molecule antagonists of the estrogen related receptor (ERR) signaling pathway - cell viability counter screen (AID 1224818);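 note: potency is the fitted concentration of half-maximal effect; viability measured after 17.5 h of compound exposure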
Procedure, shortened: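 Cytotoxicity check run alongside the ERR antagonist screen: cells exposed to test compounds 17.5 h at 37 C, viability taken as CellTiter-Fluor fluorescence intensity.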

Measured: Potency

O=c1[nH]cnc2nc[nH]c12
inactive: [1] | [2] | [3] | [4] | [5] | [6] | [7] | [8] | [9]

CCCCCCCCCCCCc1ccc(O)cc1
active: [10] 12.3 µM | [1] 17.4 µM | [2] 24.5 µM | [3] 21.9 µM | [4] 30.6 µM | [5] 24.3 µM | [11] 17.4 µM | [9] 61.1 µM | [12] 48.6 µM

CCOC(=O)O[C@]1(C(=O)OCCl)CC[C@H]2[C@@H]3CCC4=CC(=O)C=C[C@]4(C)[C@H]3[C@@H](O)C[C@@]21C
inactive: [10] | [1] | [2] | [3] | [4] | [5] | [7] | [8] | [12]

CCCC(C)c1ccccc1O (stereo not drawn)
inactive: [10] | [1] | [2] | [3] | [4] | [5] | [7] | [9] | [12] | [13]

CNCc1cc(F)ccc1Oc1ccc(Cl)c(Cl)c1
active: [5] 34.4 µM
inactive: [2] | [3] | [4] | [11] | [9]

[O-][n+]1ccccc1SSc1cccc[n+]1[O-]
active: [10] 0.164 µM | [2] 0.233 µM | [3] 4.14 µM | [4] 0.103 µM | [5] 0.058 µM | [8] 0.165 µM | [12] 0.092 µM

O=S1(=O)CC(Cl)(Cl)C(Cl)(Cl)C1
active: [1] 4.36 µM | [2] 5.49 µM | [3] 4.9 µM | [4] 6.11 µM | [5] 2.17 µM | [11] 4.9 µM | [9] 15.4 µM

OCCN1CCN(CC/C=C2/c3ccccc3Sc3ccc(C(F)(F)F)cc32)CC1
active: [1] 23.9 µM | [2] 26.8 µM | [3] 23.9 µM | [4] 29.8 µM | [5] 26.6 µM | [11] 23.9 µM
inactive: [14] | [15] | [16] | [17]

CC(C)(C)c1ccc(C(=O)CCCN2CCC(OC(c3ccccc3)c3ccccc3)CC2)cc1
active: [2] 23.9 µM | [3] 23.9 µM | [4] 21.1 µM | [5] 11.9 µM | [11] 15.1 µM | [8] 15.1 µM | [12] 26.6 µM

CC(C)c1ccc2c(c1)CC[C@H]1[C@](C)(CN)CCC[C@]21C
active: [10] 17.4 µM | [1] 43.6 µM | [2] 19.5 µM | [3] 9.77 µM | [4] 30.6 µM | [5] 30.6 µM | [8] 21.9 µM

O=c1[nH]sc2ccccc12
active: [10] 12.3 µM | [2] 49 µM | [3] 54.9 µM | [4] 21.7 µM | [5] 17.2 µM | [11] 34.7 µM | [8] 19.5 µM

CCOc1ccc2nc3cc(N)ccc3c(N)c2c1
inactive: [10] | [1] | [2] | [3] | [4] | [5] | [11] | [9] | [13]

CCCCc1oc2ccc(NS(C)(=O)=O)cc2c1C(=O)c1ccc(OCCCN(CCCC)CCCC)cc1
active: [10] 26.6 µM | [1] 23.9 µM | [2] 26.8 µM | [3] 21.3 µM | [4] 26.6 µM | [5] 23.7 µM | [9] 26.6 µM | [12] 16.8 µM

CSc1ccc(/C=C2/C(C)=C(CC(=O)O)c3cc(F)ccc32)cc1
inactive: [1] | [2] | [3] | [4] | [5] | [11] | [8] | [12] | [13]

N=C1N=C(N)c2cc3ccccc3cc21
inactive: [14] | [17]
active: [10] 49 µM | [2] 49 µM | [3] 8.71 µM | [4] 30.6 µM | [5] 30.6 µM | [11] 49 µM | [8] 49 µM | [12] 43.3 µM | [18] 25.3 µM | [16] 20.9 µM

CCCCN1C(=O)[C@@H]([C@H](O)C2CCCCC2)NC(=O)C12CCN(Cc1ccc(Oc3ccc(C(=O)O)cc3)cc1)CC2
inactive: [2] | [3] | [4] | [5] | [8] | [9]

CCCCCCCCCCCCCC[P+](CCCC)(CCCC)CCCC (tested in a mixture with another compound)
inactive: [1]
active: [2] 22 µM | [3] 22 µM | [4] 15.4 µM | [5] 4.89 µM | [11] 12.4 µM | [9] 27.5 µM

CCCCCCCCNC(C)C(O)c1ccc(SC(C)C)cc1 (stereo not drawn)
active: [10] 13.3 µM | [1] 9.52 µM | [2] 13.4 µM | [3] 19 µM | [4] 18.8 µM | [5] 23.7 µM | [11] 16.9 µM | [9] 26.6 µM | [12] 13.3 µM

Cc1cccc2c1cc1ccc3cccc4ccc2c1c34
inactive: [10] | [1] | [2] | [3] | [4] | [5] | [9] | [12]

CS(=O)(=O)CCNCc1ccc(-c2ccc3ncnc(Nc4ccc(OCc5cccc(F)c5)c(Cl)c4)c3c2)o1
inactive: [9] | [13]
active: [10] 29.8 µM | [1] 21.3 µM | [2] 16.9 µM | [3] 15.1 µM | [4] 29.8 µM | [11] 21.3 µM | [8] 16.9 µM

CC/C(=C(\c1ccc(O)cc1)c1ccc(OCCN(C)C)cc1)c1ccccc1
active: [10] 17.4 µM | [1] 19.5 µM | [2] 49.1 µM | [3] 61.8 µM | [4] 34.4 µM | [11] 27.6 µM | [8] 21.9 µM | [12] 68.7 µM
